Hits are enriched below; roughly 1.3% of the tested compounds scored in any of these assays.
EPAC1 antag: qHTS for Antagonist of cAMP-regulated guanine nucleotide exchange factor 3 (EPAC1): primary screen; 360,000 tested, 0.14% active; AID 720709, 2013; Potency, µM (top dose mostly 115 µM), for inactives: top-dose activity change, negative = inhibition, usual class: inhibitors; Rap guanine nucleotide exchange factor 3 (Homo sapiens), O95398; EPAC1 GEF assay, Rap1b-BODIPY-GDP exchange fluorescence;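 note: plate controls were vehicle for no effect and positive control for full effect; nearly all actives have a fitted effect of over 50% in size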
Target sequence (O95398 whole entry, looked up): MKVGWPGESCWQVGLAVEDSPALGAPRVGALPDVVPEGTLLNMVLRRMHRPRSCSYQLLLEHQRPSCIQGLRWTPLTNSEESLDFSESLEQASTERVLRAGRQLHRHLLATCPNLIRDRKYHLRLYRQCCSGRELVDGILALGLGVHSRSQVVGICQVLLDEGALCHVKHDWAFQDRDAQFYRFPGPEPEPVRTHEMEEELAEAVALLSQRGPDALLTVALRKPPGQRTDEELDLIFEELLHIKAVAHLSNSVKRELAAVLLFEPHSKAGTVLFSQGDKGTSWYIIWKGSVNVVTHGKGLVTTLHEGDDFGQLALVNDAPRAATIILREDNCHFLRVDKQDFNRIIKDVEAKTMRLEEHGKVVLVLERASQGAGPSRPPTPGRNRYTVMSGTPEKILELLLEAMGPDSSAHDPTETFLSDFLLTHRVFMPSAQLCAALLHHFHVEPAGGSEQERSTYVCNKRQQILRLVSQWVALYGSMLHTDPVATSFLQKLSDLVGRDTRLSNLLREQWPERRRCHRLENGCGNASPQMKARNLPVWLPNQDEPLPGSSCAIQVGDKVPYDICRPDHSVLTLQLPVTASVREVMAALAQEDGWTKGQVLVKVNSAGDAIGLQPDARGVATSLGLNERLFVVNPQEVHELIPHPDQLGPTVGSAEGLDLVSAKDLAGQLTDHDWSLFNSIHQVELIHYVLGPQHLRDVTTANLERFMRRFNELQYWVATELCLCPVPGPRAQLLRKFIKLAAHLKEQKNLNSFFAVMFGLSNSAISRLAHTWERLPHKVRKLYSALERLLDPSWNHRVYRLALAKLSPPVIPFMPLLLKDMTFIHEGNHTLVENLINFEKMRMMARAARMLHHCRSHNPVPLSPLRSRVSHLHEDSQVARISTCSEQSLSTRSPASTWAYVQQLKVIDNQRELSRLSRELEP
EPAC2 agonist: qHTS for Agonist of cAMP-regulated guanine nucleotide exchange factor 4 (EPAC2): primary screen. EPAC2 activation, biochemical qHTS; response scale: 100% = 6.5 mM cAMP response. Rap guanine nucleotide exchange factor 4 (Homo sapiens), Q8WZA2. 360,000 tested, 0.079% active. Potency, µM (top dose mostly 154 µM), for the others: at the highest dose activation, usual class: activators; note: nearly all actives have a fitted effect of over 50% in size
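Nucleotide exchange monitored as fluorescence drop when BODIPY-GDP leaves Rap1B. Reaction: 100 nM EPAC2, 250 nM RAP1B-BODIPY-GDP, 50 uM GDP, room temperature, kinetic read over 30 min. Activity expressed relative to 6.5 mM cAMP.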
EPAC1 agonist: qHTS for Agonist of cAMP-regulated guanine nucleotide exchange factor 3 (EPAC1): primary screen | Rap guanine nucleotide exchange factor 3 (Homo sapiens), O95398 | EPAC1 agonist qHTS, biochemical assay; response scale: 100% = response to 6.5 mM cAMP | Potency, µM (highest dose often 154 µM), for the others: top-dose activation, hits mostly activators | 360,000 tested, 0.073% active; note: nearly all actives have a fitted effect of over 60% in size
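Read-out is the fluorescence drop as BODIPY-GDP leaves Rap1B (480 nm excitation, 540 nm emission), recorded every 5 minutes over 30 minutes. Reactions held 100 nM EPAC1, 250 nM Rap1B–BODIPY-GDP and 50 uM GDP, with 6.5 mM cAMP setting full activation.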
USP1-UAF1 inh: Inhibitors of USP1/UAF1: Primary Screen; recombinant USP1/UAF1, Ub-Rhodamine cleavage fluorescence; AID 743255, 2014; Potency, µM (series often up to 57.1 µM), for the others: at the top dose activity change, negative = inhibition, actives largely listed as inhibitors; Ubiquitin carboxyl-terminal hydrolase 1 (Homo sapiens), O94782; 390,000 tested, 0.23% active; note: % is set by controls: 0 for no effect and ±100 for the full control effect; nearly all actives have a fitted effect of over 60% in size
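High-throughput fluorogenic screen: 1nM USP1/UAF1 complex, Ub-Rho substrate 150nM final, 50mM HEPES pH 7.8 with 0.5mM EDTA, 0.1 mg/ml BSA, 1mM TCEP and 0.01% Tween-20.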
12-LOX inh: Primary qHTS assay for inhibitors of human arachidonate 12S-lipoxygenase (ALOX12): Round 2 | purified 12hLO, xylenol orange hydroperoxide absorbance | Potency, µM (doses to about 108 µM), without a hit: at the highest dose activity change, negative = inhibition, hits mostly inhibitors | 580,000 tested, 1.1% active; note: % is set by controls: 0 for no effect and ±100 for the full control effect
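Purified human 12hLO at 150 nM in 25 mM Hepes, 0.01% Triton X-100, pH 7.0, preincubated 15 min at room temperature with compound. Reaction started with 40 uM arachidonic acid, 30 min at room temperature. Hydroperoxide measured by Fe-xylenol orange, 573/405 nm absorbance ratio.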
EPAC2 antag: qHTS for Antagonist of cAMP-regulated guanine nucleotide exchange factor 2 (EPAC2): primary screen; Rap guanine nucleotide exchange factor 4 (Homo sapiens), Q8WZA2; EPAC2 GEF exchange of Rap1B-BODIPY-GDP, fluorescence; Potency, µM (series often up to 114 µM), for the others: at the highest dose activity, negative = inhibition, hits mostly inhibitors; 360,000 tested, 0.18% active; AID 720708, 2013; note: % is set by controls: 0 for no effect and ±100 for the full control effect; nearly all actives have a fitted effect of over 45% in size
* marks the source's active call; other numbers are inactive results; i = inactive; u = inconclusive; x = not tested or not shown; [ ] = remark or other dose. Calls come from the whole dose curve; as a rule, active = well fitted curve in the direction sought with a large enough effect; inconclusive = small, poorly fitted or top-dose-only effect, or another doubt; inactive = no such curve, though single readings can be large; an effect the other way counts as inactive or inconclusive. Potency is the fitted concentration of half-maximal effect.

SMILES	EPAC1 antag	EPAC2 agonist	EPAC1 agonist	USP1-UAF1 inh	12-LOX inh	EPAC2 antag
N#C/C(=C\c1cc(Cl)cc(Cl)c1O)C(=O)NC1CCCCC1	4%	13%	5%	-17%	7.1µM*	-2%
Cc1cc(C)c2c(=O)n(CC(=O)Nc3cccc(Cl)c3C)sc2n1	-4%	0%	6%	-9%	0.71µM*	6%
CC(=O)Nc1ccc(OC/C=C/c2ccccc2)cc1	x	x	x	x	-49%	x
CC(=O)c1ccc2c(c1)C1C=CCC1C(C(=O)O)N2 (centres undefined)	50µM*	3%	0%	32µM*	u	4%
O=C(Nc1ccc2oc(-c3ccncc3)nc2c1)c1ccc(Cl)cc1Cl	x	x	x	x	2%	x
Cc1ccc2oc(=O)c(/C=C(\O)c3ccco3)nc2c1	14%	100µM*	10%	u	6%	214%
CC(=O)Nc1ccc(NC(=O)C(C)OC(=O)c2ccccc2NS(=O)(=O)c2cccs2)cc1 (centres undefined)	-35%	9%	-2%	-13%	0%	-15%
Cc1ccc(CNC2CCc3ccccc32)cc1 (centres undefined)	x	x	x	x	-5%	x
CCn1nc(C(=O)NCC(C)(C)N2CCCCC2)c2ccccc2c1=O	x	x	x	x	-24%	x
CCOc1ccc(/C=C/C(=O)c2cc(Br)ccc(=O)c2O)cc1	u	3%	11%	u	28µM*	-14%
CCCCn1nc(C(=O)Nc2ccc(F)c(F)c2)c2ccccc2c1=O	x	x	x	x	-22%	x
CC1CC2=C(NC(=S)NC2c2cccc(F)c2)/C(=C/c2cccc(F)c2)C1 (centres undefined)	-5%	-3%	8%	-13%	28µM*	-8%
Cc1nc(CN(C)c2ncnc3ccc(-c4ccc5c(c4)OCO5)cc23)cs1	-19%	16%	6%	x	u	32µM*
Cc1cc2oc(=O)cc(CN3CCC(C)CC3)c2cc1C	6%	9%	10%	-21%	u	-11%
CCNC(=O)NC(=O)C(C)Sc1cccc2cccnc12 (centres undefined)	x	x	x	x	-28%	x
O=C(N/C=C/c1ccco1)NCc1ccccc1	u	9%	-12%	-20%	u	3%
Cc1cc(NS(=O)(=O)c2ccc(Nc3nc(-c4ccc(C)c(C)c4)cs3)cc2)no1	u	23%	29%	-18%	4.5µM*	-28%
O=C(Nc1ccc2oc(-c3ccccc3F)cc(=O)c2c1)c1ccccc1Br	x	x	x	x	1%	x
CCc1ccc(Nc2n[n+](-c3ccccc3)c(-c3cc(OC)c(OC)cc3Br)s2)cc1	-13%	2%	-21%	-18%	40µM*	u
Cc1ccc(N=C2NN=C(c3cc(C)n(CC4CCCO4)c3C)CS2)cc1C (centres undefined)	x	x	x	x	35µM*	x
CN1CCN(c2ccc(NC(=O)c3ccc(-c4ccc(Br)cc4)o3)cc2)CC1	-27%	6%	9%	-21%	50µM*	-8%
Fc1ccc(N/N=C/c2cccc(Br)c2)c(F)c1	x	x	x	x	16µM*	x
Cc1ccc(CN2CCN(Cc3c[nH]c4ccccc34)CC2)cc1	x	x	x	x	0%	x
COCCn1c(N)c(C(=O)NCC2CCCO2)c2nc3ccccc3nc21 (centres undefined)	u	3%	-8%	25µM*	-3%	-27%
O=C(Cc1ccc(N2CCCC2=O)cc1)N1CCC(C(=O)N2CCCCCC2)CC1	x	x	x	x	-10%	x
SMILES	EPAC1 antag	EPAC2 agonist	EPAC1 agonist	USP1-UAF1 inh	12-LOX inh	EPAC2 antag
N#Cc1ccc(CSc2nnc(N3CCCCC3)n2-c2ccccc2)cc1	x	x	x	x	-27%	x
CCCc1ccc(-c2cc(C(=O)Nc3nncs3)c3ccccc3n2)cc1	x	x	x	x	5%	x
CC(C)(C)N/N=C/c1cc(Cl)cc([N+](=O)[O-])c1O	u	-6%	-8%	-17%	16µM*	-6%
CCN(CC)c1ccc2cc(S(=O)(=O)c3ccc(Cl)cc3)c(=O)oc2c1	126%	-322%	89µM*	i	3%	254%
O=C(Cc1cccc(Cl)c1)N1CCCC(c2nn(-c3cccc(Cl)c3)c(=O)[nH]2)C1 (centres undefined)	x	x	x	x	16µM*	x
COc1ccccc1NC(=O)Cc1csc(NC(=S)Nc2ccccc2)n1	-11%	4%	19%	-20%	18µM*	-1%
CC(C)(C)c1ccc(C(=O)NCC2CCCN2S(=O)(=O)c2ccccc2)cc1 (centres undefined)	u	-4%	45µM*	-18%	10%	-25%
CCOC(=O)C1C(=O)C=C(c2ccc(C)cc2)CC1c1ccc(CC)cc1 (centres undefined)	x	x	x	x	-79%	x
O=C(CSc1nc2cc([N+](=O)[O-])ccc2o1)Nc1ccc(Cl)cc1	x	x	x	x	22µM*	x
Cc1ccc(C(=O)O)cc1NC(=S)NC(=O)c1ccc(-c2ccccc2)cc1	-28%	2%	-23%	-10%	8.9µM*	0%
CCN(CC(=O)NCc1cccs1)C(=O)CCC(=O)c1ccc(C)cc1	1%	2%	-5%	-25%	28µM*	9%
CC(C)(C)c1cc(-c2nc(N)nc(N)n2)c(O)c(C(C)(C)C)c1	u	-7%	-15%	-26%	u	-29%
COc1ccc(-n2nc(C3CCN(C(=O)c4ccccc4)CC3)[nH]c2=O)cc1	x	x	x	x	29%	x
NC(=O)c1oc2ccccc2c1NC(=O)C(=O)O	x	x	x	x	11%	x
COc1ccc(S(=O)(=O)/N=C2/NC(=O)/C(=C\c3ccco3)S2)cc1	0%	-6%	-5%	-19%	40µM*	-1%
CCOC(=O)O[C@H](C)OC(=O)C1N2C(=O)[C@H](NC(=O)[C@H](N)c3ccccc3)C2SC1(C)C (some centres undefined)	x	x	x	x	0%	x
O=C(c1ccc(F)cc1)c1ccc(N2CCCCC2)cc1	-5%	29%	11%	-23%	-26%	2%
Cc1ccc(CN2CCc3oc(C)c(C(=O)NCCN4CCN(C)CC4)c3C2)cc1	x	x	x	x	4%	x
COc1cc(/C=N/Nc2ccc(F)cc2F)cc(OC)c1O	-14%	10%	0%	-5%	u	-12%
COc1cc(NC2c3ccccc3C(=O)N2c2ccccc2C)cc(OC)c1OC (centres undefined)	x	x	x	x	3%	x
CCOC(=O)c1c(-c2ccc(OC)c(OC)c2)csc1NC(=O)C1CCCCC1	x	x	x	x	-8%	x
O=C(CCC(=O)N1CCN(c2ccc(F)cc2)CC1)N1CCN(c2ccc(F)cc2)CC1	-8%	4%	-2%	-21%	1.8µM*	2%
O=C(Nc1ccccc1)c1ccc2nc(-c3ccco3)c(-c3ccco3)nc2c1	u	9%	11%	-21%	u	-1%
CN(C)c1nc(=NCc2ccco2)ss1	8%	-1%	-7%	-26%	x	12%
O=C(CCc1ncc(-c2c(F)cccc2F)o1)Nc1ccc(F)cc1	x	x	x	x	-41%	x
CCCCNC(=O)Cc1csc2nc(C)c(-c3cc(C)n(-c4cccc(Cl)c4)n3)c(=O)n12	x	x	x	x	40µM*	x

Screening results (PubChem BioAssay)
